From PubChem
Giardia killer: Small Molecules that selectively kill Giardia lamblia: qHTS; 340,000 tested, 0.15% active; Giardia lamblia trophozoite viability; activity change, % at 7.66 µM, hits read low; AID 540267, 2011; in the data active = activity change below about -80%; inconclusive = between about -30% and that limit;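 note: parasites exposed to compound for two days anaerobically before the ATP read; % is set by controls: 0 for no effect and ±100 for the full control effect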
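Giardia trophozoites, 100 cells per well, were exposed to compounds for 48 hrs at 37 deg C under anaerobic conditions; viability was then read as ATP content by bioluminescence after 15-30 min at room temperature.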
BRCA1 expr act: qHTS Assay to Identify Small Molecule Activators of BRCA1 Expression; MCF7-BRCA1-FFLuc reporter, luminescence, 48 h; response scale: scaled: vehicle 0%, 10 µM genistein 100%; Potency, µM (highest dose often 46.1 µM), for the others: top-dose activation, most hits filed as activators; 380,000 tested, 1.1% active; AID 624202, 2012; note: potency is the fitted concentration of half-maximal effect; nearly all actives have a fitted effect of over 80% in size
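Cells: MCF7-BRCA1-FFLuc, 2000/well. Exposure: 48 h, 37 °C, 5% CO2. Read: luminescence, 15 min post-substrate. Controls: genistein 10 microM (maximal activation), DMSO (neutral).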
Gal4-VP16 FLuc: VP16 counterscreen qHTS for inhibitors of ROR gamma transcriptional activity; 310,000 tested, 3.5% active; Drosophila S2 Gal4-VP16 UAS-luciferase, luminescence, 20 h; Potency, µM (highest dose often 53.6 µM), without a hit: at the highest dose activity, negative = inhibition, usual class: inhibitors; AID 2546, 2010;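 note: Gal4-VP16 expression switched on by copper sulfate through the metallothionein promoter; potency is the fitted concentration of half-maximal effect; % is set by controls: 0 for no effect and ±100 for the full control effect; nearly all actives have a fitted effect of over 50% in size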
RORg inh: qHTS for inhibitors of ROR gamma transcriptional activity | Nuclear receptor ROR-gamma (Mus musculus), P51450 | Drosophila S2 Gal4-RORgamma UAS-luciferase reporter, 20 h | Potency, µM (titrated, usually from 53.6 µM), for inactives: top-dose activity change, negative = inhibition, usual class: inhibitors | 310,000 tested, 5.4% active | AID 2551, 2010; note: potency is the fitted concentration of half-maximal effect; % is set by controls: 0 for no effect and ±100 for the full control effect; nearly all actives have a fitted effect of over 60% in size
Target sequence (P51450 whole entry, looked up, the tested form may be a part): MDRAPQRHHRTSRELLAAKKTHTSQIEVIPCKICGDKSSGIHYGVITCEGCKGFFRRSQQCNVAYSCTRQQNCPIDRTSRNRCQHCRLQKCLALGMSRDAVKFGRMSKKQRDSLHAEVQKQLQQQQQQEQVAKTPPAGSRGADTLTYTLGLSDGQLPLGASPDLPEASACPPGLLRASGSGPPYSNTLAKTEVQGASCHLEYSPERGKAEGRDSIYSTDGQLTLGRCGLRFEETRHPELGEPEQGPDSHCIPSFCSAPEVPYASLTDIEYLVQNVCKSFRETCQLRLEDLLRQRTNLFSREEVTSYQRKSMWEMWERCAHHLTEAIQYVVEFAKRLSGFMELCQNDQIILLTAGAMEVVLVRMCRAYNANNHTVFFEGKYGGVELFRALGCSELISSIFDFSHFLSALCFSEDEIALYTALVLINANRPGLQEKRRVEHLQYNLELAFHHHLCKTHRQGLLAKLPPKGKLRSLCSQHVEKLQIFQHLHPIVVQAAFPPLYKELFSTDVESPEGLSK
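Drosophila Schneider cells stably carrying a metallothionein-driven Gal4 DBD–ROR gamma fusion and a UAS-Photinus luciferase reporter were exposed to compound for 1 hr, then induced with copper sulfate (700 uM final) for 20 hr at ambient temperature before luminescence reading.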
ELG1 DNA repair: qHTS screen for small molecules that inhibit ELG1-dependent DNA repair in human embryonic kidney (HEK293T) cells expressing luciferase-tagged ELG1. Potency, µM (series often up to 46.1 µM), for the others: at the highest dose activity change, negative = inhibition, actives largely listed as inhibitors. AID 504467, 2011. HEK293T ELG1-luciferase reporter, luminescence, 16 h; DNA damage induced by 5-fluorouridine. 330,000 tested, 2.3% active; note: potency is the fitted concentration of half-maximal effect; % is set by controls: 0 for no effect and ±100 for the full control effect; nearly all actives have a fitted effect of over 55% in size
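Cells (2,000 per well) received 5-fluorouridine plus test compound or DMSO and were incubated 16 hr at 37 °C, 5% CO2. Luciferase activity was read by luminescence 30 min after ONE-Glo addition; signal suppression marked inhibition of damage-induced ELG1 function.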
p53 reactivator: qHTS assay for re-activators of p53 using a Luc reporter; H1299 p53-A138V BP100-luciferase reporter, luminescence, 24 h; Potency, µM (top dose mostly 92.2 µM), for the others: at the top dose activity change, positive = activation, actives largely listed as activators; 320,000 tested, 0.063% active; note: potency is the fitted concentration of half-maximal effect; % of control where 0% means no effect; nearly all actives have a fitted effect of over 45% in size
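H1299 (p53-null), stable ts p53-A138V + BP100-Luc; 1000 cells/well, Opti-MEM/10% FBS; cpd 4 pt, 1:5; 24 h, 37 deg C, 5% CO2; detection reagent 10 min RT; luminescence.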
Numbers without * were called inactive; ? = inconclusive; nt = no result given; [ ] = another dose, or the depositor's remark. The list is not random: actives were taken first. Their share in the collection is about 7.6%. Unless noted, calls come from the whole dose curve; as a rule, active = well fitted curve in the direction sought with a large enough effect; inconclusive = small, poorly fitted or top-dose-only effect, or another doubt; inactive = no such curve, though single readings can be large; an effect the other way counts as inactive or inconclusive.

SMILES	Giardia killer	BRCA1 expr act	Gal4-VP16 FLuc	RORg inh	ELG1 DNA repair	p53 reactivator
O=S(=O)(c1cccs1)N1CCN(CCOc2ccc(Cl)cc2)CC1	8	-22%	nt	nt	-18%	-3%
Cc1ccccc1CNC(=O)C1CCC(=O)N(C2CC2)C1 (stereo not given)	-5	7%	4%	4%	?	-9%
O=C(/C=C/c1ccc2c(c1)OCO2)c1cccnc1	-4	-2%	-7%	?	11%	5%
O=C(CSc1nc2ccccc2o1)N/N=C/c1ccc(C(=O)O)cc1	11	0%	1%	11%	0%	2%
CCCn1nnc(NC(=S)NC(=O)CC)n1	0	5%	10µM*	7.1µM*	4%	5%
CCN(Cc1ccncc1)C(=O)C1CCC(=O)N(Cc2ccc(Cl)cc2)C1 (stereo not given)	22	8%	1%	-1%	1%	11%
CCN(CC)S(=O)(=O)c1ccc2nc(CCl)[nH]c2c1	18	-5%	-19%	-8%	-9%	-3%
CCOC(=O)c1sc(NC(=O)c2ccc(S(=O)(=O)N3CCCCC3)cc2)nc1-c1ccccc1	6	-37%	-8%	?	21µM*	-10%
CO/N=C/c1c(-c2ccc(Cl)cc2)nc2cc(C)ccn12	-18	68%	6%	8.9µM*	2%	4%
Cc1ccnc(NC(=O)CCNC(=O)c2ccc(Cl)cc2)c1	-7	13µM*	-4%	-28%	2%	1%
NC(=O)c1c(NC(=O)c2ccncc2)sc2c1CCCC2	?	48%	1%	40%	11%	5%
COc1ccc([N+](=O)[O-])cc1NC(=O)COC(=O)C1CC1	-1	-22%	3%	12%	?	-1%
COc1ccccc1C1CC(c2c(-c3ccccc3)c3cc(Cl)ccc3[nH]c2=O)=NN1S(C)(=O)=O (stereo not given)	15	-80%	-28%	30%	?	-2%
CC(NC(=S)Nc1c(Cl)cccc1OC(F)F)C(C)(C)C (stereo not given)	7	5%	11µM*	13µM*	1%	6%
COc1ccc(-c2nnc(-c3cc(OC)c(OC)c(OC)c3)o2)cc1OC	11	-27%	2%	9%	23µM*	-16%
Cc1ccc(NC(=S)N/N=C2\CC(C)(C)Oc3ccc(O)cc32)cc1	-22	-34%	5µM*	5.6µM*	-16%	-10%
CC(C)CNC(=S)N(Cc1ccco1)Cc1cc2cc3c(cc2[nH]c1=O)OCCO3	25	-73%	4%	21%	10µM*	14%
CC(=O)Nc1cccc(C(=O)N2CCC(n3nccc3NC(=O)CC(C)C)CC2)c1	-11	-16%	2%	-9%	22%	-2%
O=S(=O)(c1ccc(F)c(F)c1)N1CCN(c2ncccn2)CC1	-11	-17%	-13%	-6%	-1%	nt
COc1ccccc1Cc1nc2ccccc2nc1SCC(=O)N1CCC(C)CC1	nt	14%	nt	nt	nt	nt
CCCCc1c(O)nc2sc3cc(OC)ccc3n2c1=O	4	11µM*	-11%	-11%	?	20%
Cc1cccc(NS(=O)(=O)c2c(C(=O)N3CCCC3)c(C)n(C)c2C)c1	15	14%	-9%	-1%	14%	-4%
Cc1sc(NC(=O)CN2CCOCC2)nc1-c1ccc2c(c1)CCN2S(=O)(=O)c1ccccc1	21	-84%	5.6µM*	7.1µM*	?	-2%
CCCOc1ccc(C(=O)NNC(=S)NC(=O)c2ccco2)cc1	?	-84%	-20%	-34%	?	22%
O=C(c1cc(COc2cccc(C(F)(F)F)c2)on1)N1C[C@H]2CC[C@H]1C2	3	13µM*	1%	?	?	6%
SMILES	Giardia killer	BRCA1 expr act	Gal4-VP16 FLuc	RORg inh	ELG1 DNA repair	p53 reactivator
Fc1c(F)c(F)c(/C=N/NC(=S)Nc2cccnc2)c(F)c1F	1	-84%	3.5µM*	2.5µM*	?	-10%
CCCCCc1ccc(-c2cn(Cc3ccc(C(=O)c4ccccc4)cc3)nn2)cc1	2	0%	-3%	5%	?	11%
COc1cccc(C(=O)N/N=C(/c2ccccc2)c2ccccn2)c1	4	-84%	0.14µM*	0.1µM*	23%	14%
O=C(N/N=C/c1cnc(N2CCCCC2)s1)c1ccc(C(F)(F)F)cc1	-3	-45%	3.5µM*	2µM*	-6%	-2%
COc1ccc(-n2nc(C(=O)NCC(=O)N3CCCCCC3)c3ccccc3c2=O)cc1OC	-20	46%	-8%	-28%	-2%	14%
Cc1ccc2nc(CSc3nc(C)ccc3C#N)[nH]c2c1	-88*	-105%	2µM*	3.5µM*	?	?
O=C(Nc1nc2ccccc2[nH]1)Nc1ccccc1F	-6	?	?	?	?	11µM*
S=C(Nc1ccccc1)N1CCn2c1nc1ccccc12	1	-8%	5µM*	0.56µM*	-2%	?
c1ccc(Nc2nc(-c3ccncc3)nc3ccccc23)cc1	-15	-5%	-18%	-26%	2.1µM*	-5%
CC1Oc2ccccc2C=C1/C=N/NC(=O)c1ccccc1 (stereo not given)	-9	3.2µM*	?	-15%	?	?
Cc1cccc(-c2noc(CN(C(=O)c3c(-c4ccccc4Cl)noc3C)C(C)C)n2)c1	11	0%	-1%	24%	21µM*	5%
O=C1C(=Cc2cccs2)C(=O)c2ccccc21	10	-10%	?	-3%	4%	9%
O=C(N/N=C/c1c[nH]c2ccccc12)c1cc(Cl)ccc1O	11	35%	6.3µM*	5µM*	?	7%
CCOC(=O)NNC(=O)CCn1c2c(c3ccccc31)CCCC2	12	10%	-23%	17%	18µM*	-6%
O=C/C(=C\Nc1ccc(S(=O)(=O)CCO)cc1)c1nc2cc(Cl)ccc2o1	-4	-35%	-15%	8.9µM*	-17%	-2%
COc1ccc(NC(=O)c2cc3ccc(O)cc3o/c2=N\O)cc1	?	?	0.1µM*	0.063µM*	?	-4%
Cc1nc(NC(=O)c2cc3c(s2)CCCCC3)sc1C(=O)N(C)C	3	68%	21%	16%	?	12%
COc1ccc(NC(=O)C2=CN3CCS(=O)(=O)N=C3C=C2)c(OC)c1	-10	-15%	nt	nt	?	0%
O=C(Nc1cccc(/C=C/c2ccccn2)c1)c1ccc(-n2cncn2)c([N+](=O)[O-])c1	3	-41%	nt	nt	9.2µM*	0%
